From PubChem BioAssay (NCI)
The panel holds about 79,000 compounds, 15% with a hit somewhere; the sample as a whole holds those more often. Calls of active or inactive are those of the source. Cut-off read from the data, not from the text of the source: active = growth inhibition above about 70%; inactive = the rest.

Columns and labels:
[1] = NCI Yeast Anticancer Drug Screen. Data for the rad52 strain (AID 147);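 note: 0% = growth of vehicle-treated control cultures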; conditions: S. cerevisiae rad52 mutant growth inhibition, active compounds read high
Summary of the method: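 Here a repair-compromised yeast strain receives each compound; its growth is then quantified and normalised to vehicle-only controls.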

[2] = NCI Yeast Anticancer Drug Screen. Data for the wt1 strain (AID 149);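 note: 0% = growth of vehicle-treated wt1 cultures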; conditions: S. cerevisiae wt1 strain (SPY 50644) growth inhibition, active compounds read high
Summary of the method: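 Compounds are added to wt1 yeast cultures. Growth is then measured. Inhibition is expressed relative to vehicle-treated controls.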

[3] = NCI Yeast Anticancer Drug Screen. Data for the rad50EPP+ strain (AID 151);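 note: 0% = growth of vehicle-treated control cultures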; conditions: S. cerevisiae rad50 mutant strain, active compounds read high
Summary of the method: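 Read-out is yeast growth inhibition relative to vehicle; cells used were the rad50EPP+ strain.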

[4] = NCI Yeast Anticancer Drug Screen. Data for the mgt1 strain (AID 153); conditions: S. cerevisiae mgt1 mutant growth inhibition, active compounds read high
Summary of the method: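 Measured: inhibition of mgt1 yeast growth by compound, normalized to vehicle-treated cultures.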

[5] = NCI Yeast Anticancer Drug Screen. Data for the rad50 strain (AID 155);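 note: 0% = growth of vehicle-only cultures of the same strain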; conditions: S. cerevisiae rad50 strain growth inhibition, active compounds read high
Summary of the method: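 Inhibition values express reduced yeast growth in compound-treated cultures relative to vehicle-treated controls.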

[6] = NCI Yeast Anticancer Drug Screen. Data for the mec2-1 strain (AID 157); conditions: S. cerevisiae mec2-1 strain, active compounds read high
Summary of the method: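 Using mec2-1 yeast: add compound, measure growth, express inhibition versus vehicle-treated cultures.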

[7] = NCI Yeast Anticancer Drug Screen. Data for the rad14 strain (AID 159);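 note: 0% = growth of vehicle-treated control cultures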; conditions: S. cerevisiae rad14 strain growth inhibition, active compounds read high
Summary of the method: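 A mutant yeast strain defective in DNA damage repair is treated with compound; inhibition of its growth is scored against untreated, vehicle-exposed cultures.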

[8] = NCI Yeast Anticancer Drug Screen. Data for the sgs1 mgt1 strain (AID 161);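 note: 0% = growth of cultures given vehicle only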; conditions: S. cerevisiae sgs1 mgt1 strain, active compounds read high
Summary of the method: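 Percent growth inhibition was derived by comparing compound-exposed mutant yeast with vehicle-exposed cultures. The strain carries alterations in DNA damage repair.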

[9] = NCI Yeast Anticancer Drug Screen. Data for the CLN2oe strain (AID 163);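 note: 0% = growth of vehicle-only control cultures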; conditions: S. cerevisiae CLN2oe strain, active compounds read high
Summary of the method: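 Whole-cell yeast growth assay. A strain engineered for altered cell-cycle control received compound, and inhibition relative to vehicle-treated cultures was recorded.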

[10] = NCI Yeast Anticancer Drug Screen. Data for the cln2 rad14 strain (AID 165);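 note: 0% = growth equal to vehicle treated cultures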; conditions: S. cerevisiae cln2 rad14 strain, active compounds read high
Summary of the method: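 Yeast strain cln2 rad14, bearing defects in cell cycle control and DNA repair, serves as the test system; values reflect growth inhibition compared with vehicle.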

[11] = NCI Yeast Anticancer Drug Screen. Data for the bub3 strain (AID 167); conditions: S. cerevisiae bub3 mutant strain, active compounds read high
Summary of the method: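 Steps: expose the mutant yeast strain to compound; grow alongside vehicle-treated cultures; measure growth; express inhibition against the vehicle cultures.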

[12] = NCI Yeast Anticancer Drug Screen. Data for the wt2 strain (AID 169);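 note: 0% = growth of vehicle-treated yeast cultures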; conditions: S. cerevisiae wt2 strain growth inhibition, active compounds read high
Summary of the method: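 Treated yeast vs. vehicle-treated yeast: growth inhibition determined.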

[13] = NCI Yeast Anticancer Drug Screen. Data for the mlh1 strain (AID 171);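 note: 0% = growth of vehicle-treated control cultures of the same strain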; conditions: S. cerevisiae mlh1 strain growth inhibition, active compounds read high
Summary of the method: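 A yeast strain with a defined genetic lesion serves as the test organism. Cultures receive compound or vehicle, and growth is measured.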

[14] = NCI Yeast Anticancer Drug Screen. Data for the sgs1 strain (AID 173);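 note: 0% = growth of vehicle-only control cultures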; conditions: S. cerevisiae sgs1 mutant, active compounds read high
Summary of the method: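 A genetically defined yeast mutant is incubated with the test compound, and its growth is compared to that of the same strain given vehicle.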

[15] = NCI Yeast Anticancer Drug Screen. Data for the mlh1 rad18 strain (AID 175); conditions: S. cerevisiae mlh1 rad18 strain growth inhibition, active compounds read high
Summary of the method: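 Steps: expose repair-defective yeast to compound; measure growth; express inhibition against vehicle-treated controls.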

[16] = NCI Yeast Anticancer Drug Screen. Data for the rad18 strain (AID 177); conditions: S. cerevisiae rad18 mutant growth inhibition, active compounds read high
Summary of the method: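 Measured value is growth inhibition of a yeast strain bearing a DNA repair alteration, referenced to vehicle-treated cells.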

[17] = at 5.0 µM (retest, dose inferred, filed as 0.5)
[18] = at 50.0 µM (retest, dose inferred, filed as 5.0)

Measured: growth inhibition

Oc1ccc(-c2nc(-c3ccc(F)cc3)c(-c3ccc4ccccc4n3)[nH]2)cc1
inactive: [1]; at 1.2 µM -48% | [1]; at 3.7 µM -41% | [2]; at 1.2 µM -60% | [2]; at 3.7 µM -54% | [2]; at 11.0 µM 64% | [2]; at 33.0 µM 18% | [3]; at 1.2 µM -43% | [3]; at 3.7 µM -37% | [3]; at 11.0 µM -26% | [3]; at 33.0 µM -16% | [3]; at 100.0 µM -18% | [4]; at 1.2 µM -28% | [4]; at 3.7 µM -31% | [5]; at 1.2 µM -31% | [5]; at 3.7 µM -44% | [5]; [17] 19% | [5]; [18] 54% | [6]; at 1.2 µM -40% | [6]; at 3.7 µM -27% | [6]; [17] 16% | [6]; at 11.0 µM 69% | [6]; [18] 63% | [7]; at 1.2 µM -51% | [7]; at 3.7 µM -49% | [7]; at 11.0 µM -6% | [8]; [17] 0% | [8]; [18] -41% | [9]; at 1.2 µM -5% | [9]; at 3.7 µM -8% | [10]; [17] 13% | [10]; [18] -33% | [11]; at 1.2 µM -32% | [11]; at 3.7 µM -20% | [11]; [17] 5% | [11]; [18] -31% | [12]; at 1.2 µM -56% | [12]; at 3.7 µM -40% | [13]; at 1.2 µM -44% | [13]; at 3.7 µM -37% | [13]; at 11.0 µM 36% | [14]; at 1.2 µM -34% | [14]; at 3.7 µM -38% | [15]; [17] 27% | [16]; at 1.2 µM -28% | [16]; at 3.7 µM -36%
active: [1]; at 11.0 µM 85% | [1]; at 33.0 µM 96% | [1]; at 100.0 µM 88% | [2]; at 100.0 µM 94% | [4]; at 11.0 µM 81% | [4]; at 33.0 µM 97% | [4]; at 100.0 µM 92% | [5]; at 11.0 µM 76% | [5]; at 33.0 µM 97% | [5]; at 50.0 µM 90.5% | [5]; at 100.0 µM 94% | [6]; at 33.0 µM 98% | [6]; at 50.0 µM 93% | [6]; at 100.0 µM 96% | [7]; at 33.0 µM 94% | [7]; at 100.0 µM 91% | [8]; at 50.0 µM 92.2% | [9]; at 11.0 µM 93% | [9]; at 33.0 µM 98% | [9]; at 100.0 µM 94% | [10]; at 50.0 µM 90.6% | [11]; at 11.0 µM 96% | [11]; at 33.0 µM 98% | [11]; at 50.0 µM 91.8% | [11]; at 100.0 µM 90% | [12]; at 11.0 µM 96% | [12]; at 33.0 µM 96% | [12]; at 100.0 µM 93% | [13]; at 33.0 µM 98% | [13]; at 100.0 µM 94% | [14]; at 11.0 µM 97% | [14]; at 33.0 µM 98% | [14]; at 100.0 µM 90% | [15]; [18] 70% | [15]; at 50.0 µM 85.8% | [16]; at 11.0 µM 96% | [16]; at 33.0 µM 97% | [16]; at 100.0 µM 94%
